# Source: ChEMBL document CHEMBL4513216, “Probing the Open Global Health Chemical Diversity Library for Multistage-Active Starting Points for Next-Generation Antimalarials” (ACS Infect Dis, 2020)
# Hit rate of the full screen: of about 68,000 compounds, about 2,700 (4%) showed an effect of 50% or more. The sample holds strong results, similar compounds and a random draw of the others, so the mix is not that of the screen.
# Tested on: Plasmodium berghei
# Assay: Screen against P. berghei liver stage (PbLuc), transformed with Luciferase, at 2uM
# Type: functional, HepG2
# Details: tested at 2 uM
row,SMILES,INHIBITION
1,COc1ccccc1Oc1ncccc1CNC(=O)[C@@H](N)CCO,10.91%
2,Cc1noc(C2CCN(Cn3cc(Cl)cn3)CC2)n1,-16.03%
3,C[C@@H]1CN(C(=O)c2ccsc2)C[C@]12CCN(c1ccsc1)C2=O,-1.79%
4,Cc1cc(C(=O)N2C[C@@H]3C(CN(C)CCCn4cccn4)[C@@H]3C2)c(C)o1 (some centres undefined),-6.53%
5,COc1cccc(NC(=O)NCC(Cc2cnn(C)c2)C(N)=O)c1 (centres undefined),55.25%
6,COc1cccn(CC(=O)N(C)CCSC)c1=O,21.97%
7,CCc1nnc2n1CCN(Cc1nc(-c3ccoc3)no1)C2,73.05%
8,Cc1cc(N(C)C)nc(C2COCCN2Cc2csc(C)n2)n1 (centres undefined),-27.45%
9,Cc1nc(CN2CCCC(N(C)Cc3nc(CC(C)C)no3)C2)no1 (centres undefined),23.86%
10,Cc1nc(C(C)C)sc1C(=O)NCCSc1ccccn1,-103.61%
11,O=C(C1CCCC1)N1CC2(CCN(C3COC3)CC2)Cc2ccccc21,-3.1%
12,O=C(NCc1nnc2n1CCCC2)N1CCc2sccc2C1,53.11%
13,COCCNC(=O)C1CN(Cc2csc(C)n2)Cc2ccnn2C1 (centres undefined),47.54%
14,COc1ccc(S(=O)(=O)NCCn2cnc(C)cc2=O)cc1C,11.94%
15,CCn1ncc2[nH]c(-c3cc4c(cc3OC)OCO4)nc21,27.42%
16,COC(=O)[C@H]1C[C@@H](O)CCN1S(=O)(=O)c1cc(C)c(Cl)cc1C,26.51%
17,CC(C)OC(=O)CC(NC(=O)CCn1cccn1)c1ccccc1 (centres undefined),67.28%
18,CN(Cc1ccccc1)C(=O)CN1CCCC(Cn2cncn2)C1 (centres undefined),45.5%
19,COc1c(CNCc2ccnc(N(C)C)c2)c(C(C)C)nn1C,18.85%
20,Cc1ccc(C(=O)NCCCN(C)S(C)(=O)=O)cc1-n1cccc1,-5.68%
21,CCC(C)C(=O)Nc1ccc(CCN2CCOCC2)cc1 (centres undefined),31.65%
22,CNS(=O)(=O)c1cccc(CNC(=O)c2cnn(C)c2C)c1,-2.2%
23,COc1cccc(OCC(=O)NS(=O)(=O)c2cccnc2)c1,11.09%
24,Cc1cccc(N(C)Cc2cc(=O)n3oc(C)cc3n2)c1,4.91%
25,Cn1cc(CN2CCC3(CCN(c4cnn(C)c4)C3=O)C2)cn1 (centres undefined),13.61%
26,Cc1cc(C(=O)N2CC[C@H]3C[C@H](c4ccncn4)O[C@@H]3C2)c(C)[nH]1,-16.33%

row,SMILES,INHIBITION
1,CC(NC(=O)NCCn1ccnc1)c1ccc2c(c1)OCCCO2 (centres undefined),-16.99%
2,CCN1CCN(C(=O)C(C)n2cc(Br)cn2)CC1 (centres undefined),1.77%
3,Cc1cc(-c2cc(S(=O)(=O)N3C[C@H](C4CC4)[C@@H](N)C3)c(C)s2)on1,14.95%
4,COc1ccccc1CN1CC[C@H]2C[C@H](C(=O)N3CCCC3)O[C@H]2C1,15.89%
5,CCS(=O)(=O)N1CCC(NC(=O)c2cc(C)ccc2O)CC1,-12.19%
6,CCN1C(=O)CCCC12CCCN(C(=O)c1cnccn1)C2 (centres undefined),-41.21%
7,Cc1ccc(N2CCCC(N(C)c3ncnc4c3CCC4)C2)nn1 (centres undefined),-28.33%
8,CCC[C@@H](NC(N)=O)C(=O)N1Cc2ccccc2-c2ccccc2C1,-9.87%
9,CN(Cc1cc(C(C)(C)C)n[nH]1)Cc1c[nH]nc1-c1ccc(F)cc1,50.31%
10,CCCS(=O)(=O)NC(=O)c1ccc(-n2nc(C)cc2C)cc1,59.04%
11,Cc1cc(C(=O)N2CCC3(CC(=O)NC3=O)C2)c(-c2ccccc2)o1 (centres undefined),15.87%
12,CN(Cc1ncc(C(C)(C)C)o1)C1CCCN(c2cccnn2)C1 (centres undefined),51.21%
13,COCC(O)CN1CCC(NC(=O)c2ccccc2Cl)CC1 (centres undefined),-41.8%
14,c1cnc(-c2nn3c(CN4CCOCC4)nnc3s2)cn1,26.03%
15,Cc1nc(C(=O)N2CCCCC2)nn1-c1ccccc1Cl,60.09%
16,Cc1cccc(NC(=O)C2CSCN2C(=O)c2cnccn2)c1C (centres undefined),-1.85%
17,CCOC[C@@H]1CC[C@H]2[C@H](CCN2C(=O)c2ccncc2F)O1,50.61%
18,NC(=O)c1cnn2c1NCC(CNCC1(c3ccccc3)CCCC1)C2 (centres undefined),-181.66%
19,COC(=O)c1cc(C2CC2)nc2c(C#N)cnn12,11.95%
20,CCc1cc(NCCN2CCNC2=O)n2nccc2n1,25.69%
21,CCn1cc(CN2CCN(CC(O)c3ccc(C)cc3C)CC2)c(C)n1 (centres undefined),54.9%
22,CC(C)N1CCCn2c(nc(CNC(=O)c3nccn3C)cc2=O)C1,-25.29%
23,O=C(O)c1nnn(-c2ccc(C(F)(F)F)cc2)c1-c1ccncc1,-40.92%
24,Cc1ccc(CN[C@@H]2CO[C@H](CNS(=O)(=O)c3ccccc3)[C@H]2O)cc1,-6.18%
25,Cc1cnn(CC2CCCN2C(=O)Cc2n[nH]c3ccccc23)c1 (centres undefined),3.9%
26,O=C(NCCCc1nc(=O)[nH][nH]1)c1ccc(Cl)cn1,43.28%

row,SMILES,INHIBITION
1,CCn1cc(NC(=O)C2CCN(Cc3noc(C(C)C)n3)CC2)cn1,-8.7%
2,COCc1nc(C(=O)N2CCCC(n3ccnc3C(C)C)C2)cs1 (centres undefined),52.52%
3,O=C1CC(c2ccncc2)C2(CCN(CC3CC3)CC2)N1 (centres undefined),22.2%
4,Cc1cc(C(=O)N2CCC3(CC2)CC(c2cccnc2)C(=O)N3)no1 (centres undefined),12.68%
5,CC(C)N1CCO[C@@H]2CN(C(=O)Cc3cccs3)CC[C@@H]2C1,-7.26%
6,Cc1ccc(C(=O)N2CCC(Oc3c(C)cccc3C)CC2)c(=O)[nH]1,-11.33%
7,CCCc1n[nH]c(C2CN(C(=O)c3cc(F)ccc3OC)CCO2)n1 (centres undefined),-29.94%
8,O=C(CCc1ccc(-c2ccccc2)[nH]1)N1CCCC(n2ccnc2)C1 (centres undefined),-13.92%
9,O=C([C@H]1C[C@H]2OCC[C@H]2N(C(=O)c2ccccn2)C1)N1CCCCO1,62.1%
10,Cc1cccnc1NC(=O)c1ccc(-n2cncn2)nn1,9.92%
11,Cc1cc(C)n(CC2CCCN2C(=O)c2cccc3c2OCO3)n1 (centres undefined),-72.55%
12,CCN(CC)C(=O)CN1CCC2(C=Cc3cc(Cl)c(C)cc3O2)CC1,1.4%
13,CCCS(=O)(=O)c1ccc(N2CCN(Cc3ccccc3)CC2)nn1,27.54%
14,Cc1ccc(C(=O)NCCNC(=O)c2cncnc2C)cc1F,-9.98%
15,COc1nn(C)c2c1CCCN(S(=O)(=O)c1cccc(F)c1)C2,52.47%
16,O=C(NC1CCN(Cn2nc(-c3ccccc3)oc2=O)CC1)C1CC1,-0.69%
17,COc1cccc(OCCNCc2c(C)nn(C)c2N(C)C)c1,-14.3%
18,Cc1nsc(C(=O)NCCc2ccc(S(N)(=O)=O)cc2)n1,-43.28%
19,O=C(NCC1CC1)c1n[nH]c2c1CNCC2,5.69%
20,COc1c(C2CCCN2CC(=O)N(C)Cc2ccco2)c(C)nn1C (centres undefined),5.39%
21,Cn1cc(C(=O)NCCc2ccc(OC3CCCC3)cc2)ccc1=O,-25.78%
22,c1cnc(N2CCC3(CC2)CN(CC2CC2)c2ccccc23)nc1,-59.24%
23,CCn1c(CC2CCN(C(=O)c3cc(CC(C)C)on3)CC2)n[nH]c1=O,55.25%
24,CCC(C)NC(=O)c1cc(S(N)(=O)=O)c(Br)s1 (centres undefined),-70.18%
25,CCc1ccc(C(=O)N2CCCC2c2nnc3n2CCCCC3)o1 (centres undefined),17.33%
26,COCCC1COC2(CCN(C(=O)C3CCC3)CC2)C1 (centres undefined),-18.7%

row,SMILES,INHIBITION
1,COc1cc(C(=O)N(C2CC2)C2CC(=O)NC2=O)ccc1C (centres undefined),11.18%
2,O=C(c1ccsc1)N1CCC2(CCN(Cc3ccccn3)C2=O)C1 (centres undefined),57.85%
3,O=C1CC2(CCN(c3nncs3)C2)CN1c1cccc(F)c1 (centres undefined),21.75%
4,Cn1cncc1CN1CCC2(CC1)COCCN(S(C)(=O)=O)C2,-38.72%
5,CN(C)C(=O)CN1CCN(c2ncccn2)[C@@H]2CS(=O)(=O)C[C@@H]21,58.69%
6,COc1ccc(OCc2nc(C(=O)N3CCCNC(=O)C3)co2)cc1,22.84%
7,O=C(c1cccnc1)N(CCO)Cc1cc(Br)ccc1F,-12.09%
8,CCc1cn[nH]c1C1CCCN(C(=O)c2cc(C(C)C)on2)C1 (centres undefined),22.34%
9,CCc1nnc(CN(C)Cc2nc(-c3ccccc3Cl)oc2C)o1,15.84%
10,CC[C@@H]1N(CC2CCOCC2)CCC[C@]12CCC(=O)N2,20.88%
11,COc1ccc2cc(NC(=O)CCNc3nc(C)cc(C)n3)cnc2c1,-6.83%
12,Cc1ccc(CN(C(=O)NCC2CCS(=O)(=O)C2)C2CC2)o1 (centres undefined),26.39%
13,Cc1ccc(CC(=O)N2CC[C@@H]3CN(CCN(C)C)CCO[C@@H]3C2)cc1,50.96%
14,COCc1cccc(NCc2cccnc2)c1,-12.52%
15,CCN(CCn1cccn1)Cc1nc(-c2cccc(C)c2)oc1C,65.76%
16,Cc1nc(CO[C@@H]2CN(Cc3ccc(F)cc3)[C@@H]3COC[C@@H]32)cs1,-17.76%
17,O=C(NCCc1ccccn1)[C@@]12CCO[C@@H]1CCN(CC1CC1)C2,51.81%
18,O=c1c(=CS(=O)(=O)Nc2ccc(Br)cc2)[nH]c(=O)n2cccc12,-42.73%
19,Cc1n[nH]cc1CNC1CCN(c2cccc(C(F)(F)F)c2)CC1,78.72%
20,Cc1cnc(N2CCOC(C(=O)NCc3ccccc3)C2)s1 (centres undefined),10.03%
21,Cc1cccc(-c2nc(CN3CCCC3Cn3cc(C)cn3)no2)c1 (centres undefined),1.36%
22,C1CCCN(c2nc(C3CC3)no2)CC1,28.02%
23,CCCN1CCC(c2nc3ccc(NCc4cccnc4)cn3n2)CC1,1.42%
24,CCOC1CCC2(CCN(C(=O)c3csnn3)CC2)c2ccccc21 (centres undefined),30.15%
25,CCc1nc(CCNC(=O)Nc2ccc(C(=O)NC)cc2)cs1,-58.5%
26,OCc1c(Cl)ncn1-c1ccc(F)cc1,22.43%
